Results filed as inconclusive are left out. Where a call stands in place of a potency, no number is given. Calls of active or inactive are those of the source. Unless noted, the call rests on the fitted dose curve; in most records, active means well fitted curve in the direction sought with a large enough effect; inconclusive means small, poorly fitted or top-dose-only effect, or another doubt; inactive means no such curve, though single readings can be large; an effect the other way counts as inactive or inconclusive.
Tested on: not listed separately
Experiment: Primary qHTS for inhibitors of nuclear receptor binding SET domain protein 2 (NSD2) in an isogenic RCH-ACV NSD2 p.E1099K mutant (9B) (AID 1645876); further: nearly all actives have a fitted effect of over 70% in size; further: potency means the concentration at half of the fitted maximal effect
Conditions: RCH-ACV NSD2 E1099K (9B) viability, CellTiter-Glo, 72 h; series mostly up to 44.9 µM

| Structure (SMILES) | Potency |
| --- | --- |
| CC(N[C@H]1C[C@H]1c1ccccc1)c1ccc2c(c1)OCCO2 (stereo partly specified) | inactive |
| CC1=C(C(=O)O)N2C(=O)[C@@H](N)[C@H]2SC1 | inactive |
| c1cc2ccc3cccc4ccc(c1)c2c34 | inactive |
| COC[C@H]1OC(=O)c2coc3c2[C@@]1(C)C1=C(C3=O)[C@@H]2CC[C@H](O)[C@@]2(C)C[C@@H]1OC(C)=O | 580 nM (active) |
| CC(=O)NCCc1c[nH]c2ccccc12 | inactive |
| CCC1(CCC(C)C)C(=O)NC(=O)NC1=O | inactive |
| S=C(NC1CCCCC1)N1CCC(c2cnc[nH]2)CC1 | inactive |
| N=c1c2c(-c3ccccc3)c(-c3ccccc3)n(Cc3ccccc3)c2ncn1C1CCC(O)CC1 (stereo unspecified) | 590 nM (active) |
| COC(C)(C)CCCC(C)C/C=C/C(C)=C/C(=O)OC(C)C (stereo unspecified) | inactive |
| CC(=O)[O][Hg][c]1ccccc1 | 596 nM (active) |
| CC(C)Oc1cccc(NC(=O)c2ccccc2C(F)(F)F)c1 | 21700 nM (active) |
| CC(O)CN1CCN(CC(=O)[O-])CCN(CC(=O)[O-])CCN(CC(=O)[O-])CC1.[Gd+3] (stereo unspecified) | inactive |
| O=[N+]([O-])c1c(Cl)c(Cl)cc(Cl)c1Cl | inactive |
| O=C(O)CCCOc1ccc(Cl)cc1Cl | inactive |
| Cc1ccc(Cl)c(O)c1 | inactive |
| CCOCCOC(C)=O | inactive |
| C=CCC1=C(C)C(OC(=O)C2C(C=C(C)C)C2(C)C)CC1=O (stereo unspecified) | 24300 nM (active) |

Tested on: not listed separately
Experiment: Primary qHTS for inhibitors of nuclear receptor binding SET domain protein 2 (NSD2) in an RCH-ACV wild type WT cells (2C) (AID 1645877); further: nearly all actives have a fitted effect of over 70% in size; further: potency means the concentration at half of the fitted maximal effect
Conditions: RCH-ACV (leukaemia line) NSD2 WT (2C) viability, CellTiter-Glo, 72 h; series mostly up to 44.9 µM

| Structure (SMILES) | Potency |
| --- | --- |
| CC(N[C@H]1C[C@H]1c1ccccc1)c1ccc2c(c1)OCCO2 (stereo partly specified) | inactive |
| CC1=C(C(=O)O)N2C(=O)[C@@H](N)[C@H]2SC1 | inactive |
| c1cc2ccc3cccc4ccc(c1)c2c34 | inactive |
| COC[C@H]1OC(=O)c2coc3c2[C@@]1(C)C1=C(C3=O)[C@@H]2CC[C@H](O)[C@@]2(C)C[C@@H]1OC(C)=O | 580 nM (active) |
| CC(=O)NCCc1c[nH]c2ccccc12 | inactive |
| COCCOCCO | inactive |
| CCC1(CCC(C)C)C(=O)NC(=O)NC1=O | inactive |
| S=C(NC1CCCCC1)N1CCC(c2cnc[nH]2)CC1 | inactive |
| N=c1c2c(-c3ccccc3)c(-c3ccccc3)n(Cc3ccccc3)c2ncn1C1CCC(O)CC1 (stereo unspecified) | 263 nM (active) |
| COC(C)(C)CCCC(C)C/C=C/C(C)=C/C(=O)OC(C)C (stereo unspecified) | inactive |
| CC(=O)[O][Hg][c]1ccccc1 | 531 nM (active) |
| CC(C)Oc1cccc(NC(=O)c2ccccc2C(F)(F)F)c1 | 24300 nM (active) |
| CC(O)CN1CCN(CC(=O)[O-])CCN(CC(=O)[O-])CCN(CC(=O)[O-])CC1.[Gd+3] (stereo unspecified) | inactive |
| O=[N+]([O-])c1c(Cl)c(Cl)cc(Cl)c1Cl | inactive |
| O=C(O)CCCOc1ccc(Cl)cc1Cl | inactive |
| Cc1ccc(Cl)c(O)c1 | inactive |
| CCOCCOC(C)=O | inactive |
| C=CCC1=C(C)C(OC(=O)C2C(C=C(C)C)C2(C)C)CC1=O (stereo unspecified) | 34400 nM (active) |

Molecular target: Catechol O-methyltransferase (Homo sapiens) (UniProt P21964)
Sequence (P21964 whole entry, looked up): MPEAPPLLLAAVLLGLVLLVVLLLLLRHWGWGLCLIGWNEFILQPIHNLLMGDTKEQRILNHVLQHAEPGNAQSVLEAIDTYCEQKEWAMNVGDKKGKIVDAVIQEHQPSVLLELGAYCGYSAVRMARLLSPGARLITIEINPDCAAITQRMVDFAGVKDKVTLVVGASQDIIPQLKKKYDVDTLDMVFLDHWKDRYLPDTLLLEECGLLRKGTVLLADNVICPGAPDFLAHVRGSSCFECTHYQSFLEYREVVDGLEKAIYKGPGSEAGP
Experiment: Confirmatory Screen for Target Class Profiling of Small Molecule Inhibitors of Methyltransferases (AID 1745852; calls by dose curve)
Conditions: MTase-Glo luminescence, SAH detection, recombinant enzyme; measured here: COMT max response; stronger effect = lower value

| Structure (SMILES) | activity [%] |
| --- | --- |
| NC1CC1c1ccccc1 (stereo unspecified) | 4.07 |
| NCCc1c[nH]c2ccccc12 | -4.15 |
| C[C@@H](N)Cc1cnc[nH]1 | -4.66 |

Molecular target: Guanidinoacetate N-methyltransferase (Homo sapiens) (UniProt Q14353)
Experiment: as above
Conditions: MTase-Glo luminescence, SAH detection, recombinant enzyme; activity change, negative = inhibition: at 57.3 µM (top of the series)

| Structure (SMILES) | activity change, negative = inhibition [%] |
| --- | --- |
| NC1CC1c1ccccc1 (stereo unspecified) | 2.15 |
| NCCc1c[nH]c2ccccc12 | 2.74 |
| C[C@@H](N)Cc1cnc[nH]1 | -1.84 |
